Assay results reported in PubChem BioAssay (Tox21).
Results filed as inconclusive are left out. The source made the active and inactive calls. Unless noted, calls follow the shape of the dose curve; as a rule, active = well fitted curve in the direction sought with a large enough effect in the repeat runs; inconclusive = weak or mixed curves; inactive = no such curve, though single readings can be large; an effect the other way counts as inactive or inconclusive.

Columns and labels:
[1] = molecular target: Thyrotropin receptor (Homo sapiens) (UniProt P16473); test: qHTS assay to identify small molecule antagonists of the thyroid stimulating hormone receptor (TSHR) signaling pathway (AID 1259385; calls by dose curve; also: nearly all actives have a fitted effect of over 20% in size)
How it was run: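 TSHR-HEK293 cells (800/well) plated 18 h, then compounds with Ro20-1724 and TSH at 1.5 ng/mL final, 30 min at room temperature. cAMP quantified by HTRF (cAMP-d2/anti-cAMP-cryptate, 1 h); 15 concentrations in triplicate.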

[2] = qHTS assay to identify small molecule agonists of the estrogen receptor alpha (ER-alpha) signaling pathway in the presence of an antagonist - cell viability counter screen (AID 1259386);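 also: series mostly up to about 92 µM; cells exposed to compounds for 22 h at 37 °C before the viability read; nearly all actives have a fitted effect of over 30% in size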
How it was run: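 Using estrogen-depleted VM7Luc4E2 cells, the 15-concentration compound series was applied together with 10.0nM ICI-182,780 and incubated 22hr at 37C/5% CO2. Cell viability was then scored by CellTiter-Fluor.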

[3] = molecular target: Progesterone receptor (Homo sapiens) (UniProt P06401); test: qHTS assay to identify small molecule agonists of the progesterone receptor (PR) signaling pathway (AID 1346784; calls by dose curve; also: nearly all actives have a fitted effect of over 30% in size)
How it was run: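 Fluorescence from LiveBLAzer B/G FRET substrate cleavage (2 hr, RT) reported PR activation in PR-UAS-bla HEK 293T cells treated 16 hr at 37C/5% CO2 with compounds; medium contained 2% charcoal-stripped FBS.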

[4] = molecular target: Progesterone receptor (Homo sapiens) (UniProt P06401); test: qHTS assay to identify small molecule antagonists of the progesterone receptor (PR) signaling pathway (AID 1346795; active = well fitted inhibition curve with a large enough effect in the signal ratio in the repeat runs, not every such curve was filed as active; the % refers to the signal ratio; also: potency is read from the fitted curve at half-maximal effect)
How it was run: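 Fluorescence intensity measured 2 hr after adding beta-lactamase FRET substrate to PR-UAS-bla HEK293T cells that had been co-treated 16 hr with compound and 1 nM R5020 (final concentration) in 2% charcoal-stripped FBS.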

[5] = qHTS assay to identify small molecule antagonists of the progesterone receptor (PR) signaling pathway - cell viability counter screen (AID 1346798); also: series mostly up to about 92 µM; nearly all actives have a fitted effect of over 50% in size
How it was run: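 CellTiter-Glo luminescence; PR-UAS-bla HEK293T, 3,000 cells/well; compound + R5020, 16 hr, 37C/5% CO2; 30 min RT before read.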

[6] = qHTS assay to identify small molecule agonists of the progesterone receptor (PR) signaling pathway - cell viability counter screen (AID 1346799; calls by dose curve; also: nearly all actives have a fitted effect of over 45% in size)
How it was run: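 In parallel with the beta-lactamase readout, cytotoxicity toward PR-UAS-bla HEK293T cells was measured by CellTiter-Glo luminescence following 16 hr compound incubation in 2% charcoal-stripped FBS medium.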

[7] = qHTS assay to identify small molecule antagonists of the TGF-beta/Smad signaling pathway - cell viability counter screen (AID 1346824); also: nearly all actives have a fitted effect of over 50% in size
How it was run: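 SBE-bla HEK 293T cells, incubated overnight, then compound plus 0.25 ng/mL TGF-beta1 (stock added) for 5 hr at 37 C. Viability was read in the same wells by CellTiter-Glo luminescence after 30 min at room temperature.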

[8] = qHTS assay to identify small molecule agonists of the TGF-beta/Smad signaling pathway - cell viability counter screen (AID 1346829); also: top concentration of the series differs between compounds; nearly all actives have a fitted effect of over 45% in size
How it was run: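 In parallel with the Smad reporter read, viability of HEK 293T cells stably carrying SBE-bla is quantified by ATP luminescence following 5 hr compound treatment.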

[9] = qHTS assay to identify small molecule agonists of the TGF-beta/Smad signaling pathway (AID 1346859; active = well fitted activation curve with a large enough effect in the signal ratio in the repeat runs, not every such curve was filed as active; the % refers to the signal ratio; also: series mostly up to about 77 µM)
How it was run: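 After overnight seeding, SBE-bla HEK 293T cells are dosed with compounds in DMSO and kept 5 hr at 37 C, 5% CO2. LiveBLAzer-type FRET substrate is then applied for 2 hr at room temperature.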

[10] = molecular target: Thyrotropin-releasing hormone receptor (Homo sapiens) (UniProt P34981); test: qHTS assay to identify small molecule antagonists of the thyrotropin-releasing hormone receptor (TRHR) signaling pathway (AID 1346877; active = well fitted inhibition curve with a large enough effect in the repeat runs, not every such curve was filed as active; also: series mostly up to about 51 µM)
How it was run: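 Calcium signal in dye-loaded TRHR/HEK293 cells; compounds added 5 min before TRH (1 nM final); fluorescence monitored 3 min at 1 s steps.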

[11] = molecular target: Thyrotropin-releasing hormone receptor (Homo sapiens) (UniProt P34981); test: qHTS assay to identify small molecule agonists of the thyrotropin-releasing hormone receptor (TRHR) signaling pathway (AID 1346891; calls by dose curve;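 also: HEK293 cells expressing TRHR with calcium dye readout; series mostly up to about 58 µM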)
How it was run: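 Compounds were tested as agonists at 15 concentrations, in triplicate, on TRHR-Hek293 cells; calcium-sensitive dye fluorescence was recorded for 3 min following addition.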

[12] = Human pregnane X receptor (PXR) small molecule agonists, qHTS cell viability counter screen (AID 1346977); also: nearly all actives have a fitted effect of over 50% in size
How it was run: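 Viability counter screen: CellTiter-Fluor signal in PXR-Luc HepG2 cells, 24hr compound exposure, 37C, 5% CO2.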

[13] = Caspase-3/7 induction in HepG2 cells by small molecules, qHTS assay (AID 1346978); also: nearly all actives have a fitted effect of over 15% in size
How it was run: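 Wild-type HepG2 cells, 2,000/well, settled 5 hr at 37 C and 5% CO2, then compound-treated for 17 hr; caspase-3/7 activity read by luminescent Caspase-Glo 3/7 after 30 min at room temperature.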

[14] = Caspase-3/7 induction in CHO-K1 cells by small molecules, qHTS assay (AID 1346980); also: nearly all actives have a fitted effect of over 15% in size
How it was run: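 Wild-type CHO-K1 cells exposed to compounds for 17hr at 37 C, 5% CO2. Caspase-3/7 activity then measured by Caspase-Glo 3/7 luminescence after 30min at room temperature.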

[15] = Caspase-3/7 induction in HepG2 cells by small molecules, qHTS cell viability counter screen (AID 1346981); also: series mostly up to about 92 µM; nearly all actives have a fitted effect of over 30% in size
How it was run: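 After a 5-hr attachment period at 37 C and 5% CO2, wild-type HepG2 cells received compounds in DMSO. Sixteen hours later CellTiter-Fluor was dispensed and the fluorescent signal quantified after a further hour.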

[16] = molecular target: Nuclear receptor subfamily 1 group I member 2 (Homo sapiens) (UniProt O75469); test: Human pregnane X receptor (PXR) small molecule agonists, qHTS assay (AID 1346982); also: nearly all actives have a fitted effect of over 35% in size; also: potency is read from the fitted curve at half-maximal effect
How it was run: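 Tox21 qHTS; PXR-Luc HepG2; compounds pinned from DMSO; 24 hr, 37 C; ONE-Glo luciferase detection, 30 min room temperature.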

[17] = molecular target: Nuclear receptor subfamily 1 group I member 2 (Rattus norvegicus) (UniProt Q9R1A7); test: Rat pregnane X receptor (rPXR) activation by small molecules, qHTS assay (AID 1346983); details: rPXR luciferase reporter cells, One-Glo luminescence, 24 h; max activation: active compounds read high; also: nearly all actives have a fitted effect of over 20% in size
How it was run: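 Cell-based rPXR activation assay: rPXR cells, 2,000 per well, rested 5hr at 37 C, then exposed to compounds in DMSO for 24 hr at 37 C. Luciferase activity read by One-Glo luminescence after 30 min at room temperature.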

[18] = molecular target: Nuclear receptor subfamily 1 group I member 2 (Homo sapiens) (UniProt O75469); test: CYP3A4 induction through human pregnane X receptor (PXR) by small molecules, qHTS assay (AID 1346984); also: nearly all actives have a fitted effect of over 40% in size
How it was run: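 Cells (DPX-2; HepG2 with PXR element plus CYP3A4-promoter luciferase) settled 5hr, then were treated 24hr at 37C. A 3hr, 3uM-final Luciferin-IPA step preceded luminescence measurement with One-Glo.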

[19] = molecular target: Nuclear receptor subfamily 1 group I member 2 (Homo sapiens) (UniProt O75469); test: Human pregnane X receptor (PXR) activation by small molecules, qHTS assay (AID 1346985); also: nearly all actives have a fitted effect of over 40% in size
How it was run: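 DPX-2 cells (HepG2 co-transfected with a PXR response element and a CYP3A4-promoter luciferase construct) were seeded at 2,000 per well, rested 5 hr at 37C, then exposed to DMSO-dissolved compounds for 24 hr. Activation was read as luciferase luminescence.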

[20] = Caspase-3/7 induction in CHO-K1 cells by small molecules, qHTS cell viability counter screen (AID 1346979); also: nearly all actives have a fitted effect of over 35% in size
How it was run: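 Viability readout by fluorescence (CellTiter-Fluor) on wild-type CHO-K1 cells exposed for 16hr at 37C and 5% CO2 to compounds delivered in DMSO; reagent incubated 1hr before reading.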
% is scaled to controls: 0 for no effect and ±100 for the full control effect.

Progesterone receptor (Homo sapiens), sequence (P06401 whole entry, looked up): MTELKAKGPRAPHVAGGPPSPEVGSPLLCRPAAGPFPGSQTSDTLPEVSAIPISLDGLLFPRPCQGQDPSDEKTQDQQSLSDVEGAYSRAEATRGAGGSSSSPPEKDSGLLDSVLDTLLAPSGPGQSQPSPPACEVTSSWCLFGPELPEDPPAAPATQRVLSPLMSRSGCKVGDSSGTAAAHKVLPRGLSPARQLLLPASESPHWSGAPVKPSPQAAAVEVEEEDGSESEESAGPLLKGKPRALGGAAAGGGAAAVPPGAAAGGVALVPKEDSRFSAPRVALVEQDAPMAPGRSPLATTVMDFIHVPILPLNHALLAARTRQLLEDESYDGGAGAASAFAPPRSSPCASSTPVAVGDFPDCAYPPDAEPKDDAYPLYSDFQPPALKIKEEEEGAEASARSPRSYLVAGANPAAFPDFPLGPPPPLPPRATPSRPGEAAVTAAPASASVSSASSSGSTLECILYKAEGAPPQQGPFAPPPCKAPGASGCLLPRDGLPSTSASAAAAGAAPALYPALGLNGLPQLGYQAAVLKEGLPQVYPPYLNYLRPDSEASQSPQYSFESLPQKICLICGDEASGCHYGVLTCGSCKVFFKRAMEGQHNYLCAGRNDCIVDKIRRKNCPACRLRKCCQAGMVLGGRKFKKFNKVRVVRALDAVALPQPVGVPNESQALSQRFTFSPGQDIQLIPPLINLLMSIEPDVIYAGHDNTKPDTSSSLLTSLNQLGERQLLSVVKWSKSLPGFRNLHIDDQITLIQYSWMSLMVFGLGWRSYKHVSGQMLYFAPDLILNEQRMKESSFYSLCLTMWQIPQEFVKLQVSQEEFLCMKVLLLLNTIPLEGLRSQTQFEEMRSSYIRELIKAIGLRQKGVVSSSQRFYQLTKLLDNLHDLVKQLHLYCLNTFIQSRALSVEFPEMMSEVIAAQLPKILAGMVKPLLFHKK
Nuclear receptor subfamily 1 group I member 2 (Homo sapiens), sequence (O75469 whole entry, looked up): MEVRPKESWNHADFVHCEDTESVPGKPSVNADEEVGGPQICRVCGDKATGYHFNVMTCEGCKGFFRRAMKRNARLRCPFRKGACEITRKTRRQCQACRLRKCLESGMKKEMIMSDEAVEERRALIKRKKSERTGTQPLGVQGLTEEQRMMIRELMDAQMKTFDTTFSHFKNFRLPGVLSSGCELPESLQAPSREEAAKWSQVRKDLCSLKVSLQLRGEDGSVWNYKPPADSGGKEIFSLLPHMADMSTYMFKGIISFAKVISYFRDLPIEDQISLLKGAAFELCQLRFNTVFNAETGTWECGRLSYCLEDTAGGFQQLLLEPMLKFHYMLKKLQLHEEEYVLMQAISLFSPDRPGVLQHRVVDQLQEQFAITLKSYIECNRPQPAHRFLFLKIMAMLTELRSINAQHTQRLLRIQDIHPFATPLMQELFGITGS
Thyrotropin receptor (Homo sapiens), sequence (P16473 whole entry, looked up): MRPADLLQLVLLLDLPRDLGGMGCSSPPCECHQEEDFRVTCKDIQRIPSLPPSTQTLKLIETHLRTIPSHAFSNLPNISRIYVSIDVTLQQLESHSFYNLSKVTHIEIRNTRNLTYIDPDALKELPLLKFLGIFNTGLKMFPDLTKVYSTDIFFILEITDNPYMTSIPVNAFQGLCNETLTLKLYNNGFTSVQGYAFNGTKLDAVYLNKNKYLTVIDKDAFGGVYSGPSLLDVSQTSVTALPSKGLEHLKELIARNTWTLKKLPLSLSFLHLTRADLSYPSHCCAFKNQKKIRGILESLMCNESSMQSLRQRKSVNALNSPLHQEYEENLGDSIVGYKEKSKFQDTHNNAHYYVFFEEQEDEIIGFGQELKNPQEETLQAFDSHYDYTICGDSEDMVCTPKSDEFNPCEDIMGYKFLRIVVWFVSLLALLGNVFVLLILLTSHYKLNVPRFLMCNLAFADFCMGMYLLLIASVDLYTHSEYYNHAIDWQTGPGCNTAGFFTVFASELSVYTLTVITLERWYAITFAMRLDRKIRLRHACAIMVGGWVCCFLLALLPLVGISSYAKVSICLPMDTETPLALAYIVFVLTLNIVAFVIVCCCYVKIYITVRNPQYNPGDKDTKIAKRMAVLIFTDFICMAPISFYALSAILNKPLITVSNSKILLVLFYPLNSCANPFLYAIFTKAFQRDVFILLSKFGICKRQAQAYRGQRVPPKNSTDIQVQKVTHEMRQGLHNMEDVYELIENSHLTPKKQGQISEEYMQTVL
Nuclear receptor subfamily 1 group I member 2 (Rattus norvegicus), sequence (Q9R1A7 whole entry, looked up): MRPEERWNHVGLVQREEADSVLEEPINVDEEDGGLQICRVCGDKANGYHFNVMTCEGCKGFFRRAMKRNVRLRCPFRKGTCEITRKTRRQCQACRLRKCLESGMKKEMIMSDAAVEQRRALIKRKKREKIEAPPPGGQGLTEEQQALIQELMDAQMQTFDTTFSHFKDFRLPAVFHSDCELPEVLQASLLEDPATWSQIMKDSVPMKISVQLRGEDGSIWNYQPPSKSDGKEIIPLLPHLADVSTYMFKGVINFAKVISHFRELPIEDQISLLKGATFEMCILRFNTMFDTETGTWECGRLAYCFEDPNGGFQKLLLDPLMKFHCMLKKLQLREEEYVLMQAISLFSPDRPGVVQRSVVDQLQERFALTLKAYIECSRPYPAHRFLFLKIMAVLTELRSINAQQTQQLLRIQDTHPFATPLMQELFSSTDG
Thyrotropin-releasing hormone receptor (Homo sapiens), sequence (P34981 whole entry, looked up): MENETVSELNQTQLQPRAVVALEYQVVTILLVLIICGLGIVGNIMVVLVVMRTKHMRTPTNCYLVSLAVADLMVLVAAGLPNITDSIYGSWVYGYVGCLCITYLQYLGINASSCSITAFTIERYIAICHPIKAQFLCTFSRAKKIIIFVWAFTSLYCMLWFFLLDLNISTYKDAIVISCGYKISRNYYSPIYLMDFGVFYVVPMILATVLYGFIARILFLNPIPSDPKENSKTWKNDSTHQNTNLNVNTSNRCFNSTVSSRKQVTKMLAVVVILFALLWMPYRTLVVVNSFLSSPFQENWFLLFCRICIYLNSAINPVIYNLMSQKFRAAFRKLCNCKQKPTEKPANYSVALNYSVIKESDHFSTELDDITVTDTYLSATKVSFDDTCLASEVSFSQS

Cc1c[nH]c2ccccc12
inactive: Potency [1] | Potency [2] | Potency [3] | Potency [4] | Potency [5] | Potency [6] | outcome [7] | Potency [8] | Potency [9] | outcome [10] | outcome [11] | Potency [12] | Potency [13] | outcome [14] | Potency [15] | Potency [16] | max activation [17] -6.59% | Potency [18] | Potency [19]

CSCC[C@H](NC(=O)[C@H](Cc1c[nH]c2ccccc12)NC(=O)CCNC(=O)OC(C)(C)C)C(=O)N[C@@H](CC(=O)O)C(=O)N[C@@H](Cc1ccccc1)C(N)=O
inactive: Potency [1] | Potency [2] | Potency [3] | Potency [4] | Potency [5] | Potency [6] | outcome [7] | Potency [8] | Potency [9] | Potency [12] | Potency [13] | outcome [14] | Potency [15] | Potency [16]

CC(C)(C)S
inactive: Potency [1] | Potency [2] | Potency [3] | Potency [4] | Potency [5] | Potency [6] | outcome [7] | Potency [8] | Potency [9] | outcome [10] | outcome [11] | Potency [12] | Potency [13] | Potency [20] | outcome [14] | Potency [15] | Potency [16]

CCNc1nc(N)nc(Cl)n1
inactive: Potency [1] | Potency [2] | Potency [3] | Potency [4] | Potency [5] | Potency [6] | outcome [7] | Potency [8] | Potency [9] | outcome [10] | Potency [12] | Potency [13] | Potency [20] | outcome [14] | Potency [15] | Potency [16]

CCCCCCOC(=O)CCCCC
inactive: Potency [1] | Potency [2] | Potency [3] | Potency [4] | Potency [5] | Potency [6] | outcome [7] | Potency [8] | Potency [9] | outcome [10] | outcome [11] | Potency [12] | Potency [13] | Potency [20] | outcome [14] | Potency [15] | Potency [16]

CCOC(=O)Oc1ccc(CCNC(=O)[C@H](CCSC)NC(C)=O)cc1OC(=O)OCC
inactive: Potency [1] | Potency [2] | Potency [3] | Potency [4] | Potency [5] | Potency [6] | outcome [7] | Potency [8] | Potency [9] | Potency [12] | Potency [13] | Potency [20] | outcome [14] | Potency [15] | Potency [16]

COc1ccc(C)cc1
inactive: Potency [1] | Potency [2] | Potency [3] | Potency [4] | Potency [5] | Potency [6] | outcome [7] | Potency [8] | Potency [9] | Potency [12] | Potency [13] | Potency [20] | outcome [14] | Potency [15] | Potency [16]

COC(OC)OC
inactive: Potency [1] | Potency [2] | Potency [3] | Potency [4] | Potency [5] | Potency [6] | outcome [7] | Potency [9] | Potency [12] | Potency [13] | Potency [20] | outcome [14] | Potency [15] | Potency [16]

Oc1cccc2[nH]ccc12
inactive: Potency [1] | Potency [2] | Potency [3] | Potency [4] | Potency [5] | Potency [6] | outcome [7] | Potency [9] | outcome [10] | outcome [11] | Potency [12] | Potency [13] | outcome [14] | Potency [15] | Potency [16]

CCC(CO)(CO)CO
inactive: Potency [1] | Potency [2] | Potency [3] | Potency [4] | Potency [5] | Potency [6] | Potency [8] | Potency [9] | outcome [10] | Potency [12] | Potency [13] | Potency [20] | outcome [14] | Potency [16]

O=C(c1ccccc1)c1ccc(O)cc1
active: Potency [4] 43.8 µM | Potency [16] 61.8 µM
inactive: Potency [1] | Potency [2] | Potency [3] | Potency [5] | outcome [7] | Potency [8] | Potency [9] | outcome [10] | outcome [11] | Potency [12] | Potency [13] | outcome [14] | Potency [15]

Nc1ccc(S(=O)(=O)NCc2ccccc2)cc1
inactive: Potency [1] | Potency [2] | Potency [3] | Potency [4] | Potency [5] | Potency [6] | outcome [7] | Potency [9] | outcome [10] | outcome [11] | Potency [12] | Potency [13] | Potency [20] | outcome [14] | Potency [15] | Potency [16] | max activation [17] -1.8% | Potency [18] | Potency [19]

CS(=O)(=O)c1ccc([C@@H](C[C@H]2CCC(=O)C2)C(=O)Nc2cnccn2)cc1Cl
inactive: Potency [1] | Potency [2] | Potency [3] | Potency [4] | Potency [5] | Potency [6] | Potency [9] | outcome [10] | outcome [11] | Potency [12] | Potency [13] | Potency [20] | outcome [14] | Potency [15] | Potency [16]

O=C(NC(Cc1cc(=O)[nH]c2ccccc12)C(=O)O)c1ccc(Cl)cc1 (stereo not given)
inactive: Potency [1] | Potency [2] | Potency [3] | Potency [4] | Potency [5] | Potency [6] | outcome [7] | Potency [9] | outcome [10] | Potency [12] | Potency [13] | Potency [20] | outcome [14] | Potency [15] | Potency [16] | max activation [17] -0.429% | Potency [18] | Potency [19]

CCC(Cl)CC(Cl)C(Cl)C(Cl)C(Cl)C(C)Cl (stereo not given)
active: Potency [16] 1.19 µM
inactive: activity change, negative = inhibition [1] -0.191% [at 19 µM] | activity change, negative = cytotoxicity [2] 5.27% [at 19 µM] | activation [3] -2.07% [at 19 µM] | activity change, negative = inhibition [4] -4% [at 18.9 µM] | activity change, negative = cytotoxicity [5] -5.89% [at 18.9 µM] | activity change, negative = cytotoxicity [6] 9.92% [at 19 µM] | activity change, negative = cytotoxicity [8] 0% [at 15.8 µM] | activity, negative = inhibition [10] 0.125% [at 10.5 µM] | activity change, negative = cytotoxicity [12] -5.6% [at 19 µM] | caspase activation [13] -16.4% [at 19 µM] | activity change, negative = cytotoxicity [20] 10.4% [at 19 µM] | caspase-3/7 activation [14] -6.38% [at 19 µM] | activity change, negative = cytotoxicity [15] 1.11% [at 19 µM]

CC(=O)Oc1cccc(O)c1
inactive: Potency [1] | Potency [2] | Potency [3] | Potency [4] | Potency [5] | Potency [6] | Potency [9] | outcome [10] | outcome [11] | Potency [12] | Potency [13] | Potency [20] | outcome [14] | Potency [15] | Potency [16] | max activation [17] -5.99% | Potency [18] | Potency [19]
